A selection: hits, their analogues and other compounds. The true share with any hit is near 27%.
sEH act: soluble epoxide hydrolase activators, primary screen, biochemical, human sEH. activation, % at 2 µM. AID 717, 2007. purified human sEH enzymatic activity, activator screen. Bifunctional epoxide hydrolase 2 (Homo sapiens), P34913. 0.04% of 91,000 active; in the data active = activation above about 37%
CYP2C9 inhib: blockers of cytochrome P450 2C9 activity – biochemical, luminescence, ADME assay, primary screen | 20% of 96,000 active | CYP2C9 Supersomes, luciferin-H conversion | AID 777, 2007 | P11712 | inhibition, % at 5 µM;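 active = blocking of liver enzyme CYP2C9 beyond about 50% at 5 µM, limit read from the data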
Target sequence (P11712 whole entry, looked up): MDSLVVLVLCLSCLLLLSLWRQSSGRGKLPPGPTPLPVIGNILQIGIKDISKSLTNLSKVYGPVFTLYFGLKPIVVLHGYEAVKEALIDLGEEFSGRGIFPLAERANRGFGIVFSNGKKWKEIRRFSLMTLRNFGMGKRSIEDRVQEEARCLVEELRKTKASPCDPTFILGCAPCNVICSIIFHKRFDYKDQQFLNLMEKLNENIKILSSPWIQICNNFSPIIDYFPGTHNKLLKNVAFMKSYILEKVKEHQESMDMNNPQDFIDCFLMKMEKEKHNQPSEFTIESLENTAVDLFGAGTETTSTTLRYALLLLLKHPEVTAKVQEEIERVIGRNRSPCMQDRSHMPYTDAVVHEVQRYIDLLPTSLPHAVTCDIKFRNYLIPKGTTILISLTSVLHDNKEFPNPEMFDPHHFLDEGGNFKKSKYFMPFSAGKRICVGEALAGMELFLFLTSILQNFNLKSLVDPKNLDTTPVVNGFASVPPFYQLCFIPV
CYP2C19 inh: blockers of cytochrome P450 2C19 activity – biochemical, luminescence, ADME assay, primary screen. inhibition, % at 5 µM. 21% of 96,000 active. AID 778, 2007. CYP2C19 Supersomes, luciferin-H EGE luminescence, 30 min. P33261;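 active = CYP2C19 inhibition above a set limit at 5 µM in the primary screen, cut at about 50% in these data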;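 also: plate controls were negative control wells for no effect and 2.5 mM tranylcypromine positive control for full effect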
sEH inh: soluble epoxide hydrolase inhibitors, primary screen, biochemical, human sEH; Bifunctional epoxide hydrolase 2 (Homo sapiens), P34913; inhibition, % at 2 µM; 0.34% of 91,000 active; recombinant human sEH enzymatic activity assay; in the data active = inhibition above about 80%
CYP2C9 activ: human CYP2C9 activators, primary screen, biochemical, luminescence; activation factor at 5 µM; recombinant CYP2C9, luciferin-H conversion; stronger effect = higher value; factor 1 = untreated enzyme, 0 = blocked; Cytochrome P450 2C9 (Homo sapiens), P11712; 1.4% of 96,000 active;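 active = activation factor of 2 or more for CYP2C9 at a 5 µM dose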;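 also: 0 = sulfaphenazole-blocked wells and 1 = vehicle-only wells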
CYP2C19 activ: human CYP2C19 activators, primary screen, biochemical, luminescence; recombinant CYP2C19, luciferin-H EGE luminescence; stronger effect = higher value; 0 = fully inhibited enzyme, 1 = untreated enzyme; activation factor at 5 µM; 96,000 tested, under 10 active;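 active = activation factor of at least 2 at 5 µM in the primary screen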;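 also: 0 = wells with 2.5 mM tranylcypromine and 1 = vehicle-only wells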
Active calls of the source: *; . = not tested or not shown.

SMILES	sEH act	CYP2C9 inhib	CYP2C19 inh	sEH inh	CYP2C9 activ	CYP2C19 activ
O=C(c1ccco1)N1CCN(c2ncnc3scc(-c4ccccc4)c23)CC1	0	38	8	0	0.6	0.9
Cc1c(Cl)cnc(NC(=O)COC(=O)CCS(=O)(=O)c2ccccc2)c1Cl	-5	5	12	4	1	0.9
COc1ccc2[nH]c3c(N4CC(C)OC(C)C4)ncnc3c2c1 (configuration not stated)	-11	69*	54*	12	0.3	0.5
CC1(C)Nc2ccccc2N(CCC(=O)N2CCOCC2)C1=O	-7	14	3	6	0.9	1
COc1cc(OC)c(C2C(C(=O)Nc3ccc(C)cc3C)=C(C)Nc3ncnn32)cc1OC (configuration not stated)	.	-22	-11	.	1.2	1.1
CCC(Sc1nnc(-c2ccc(C)c(Cl)c2)n1CC)C(=O)Nc1nccs1 (configuration not stated)	.	44	49	.	0.6	0.5
O=C(N/N=C/c1cn(-c2ccccc2)nc1-c1ccccc1)c1ccco1	.	-1	-5	.	1	1
Cc1nnc(SCC(=O)N/N=C/c2cn(-c3ccccc3)nc2-c2ccccc2)n1-c1ccccc1	3	53*	6	-4	0.5	0.9
Cc1cc(=O)oc2cc(OCC(=O)NCc3ccccn3)ccc12	-7	1	16	9	1	0.8
COc1ccc(C2C3=C(CC(C)(C)CC3=O)Nc3cc4c(cc32)OCO4)cc1 (configuration not stated)	5	70*	32	-6	0.3	0.7
S=C(NCc1ccccn1)Nc1ccc(Cl)cc1	9	28	60*	-8	0.7	0.4
COc1ccccc1CNC(=O)Cn1cccc1	9	-9	38	-7	1.1	0.6
COc1ccc(NCc2nc3ccccc3n2CCOc2ccccc2)cc1	7	79*	25	-10	0.2	0.8
Clc1ccccc1Nc1ncnc2c1nnn2Cc1ccccc1	-9	2	37	7	1	0.6
Cc1cccc(OCc2nnc(SCC(=O)N(C(C)C)C(C)C)n2Cc2ccco2)c1C	-5	38	54*	6	0.6	0.5
CCCN1C2=C(C(=O)CC(C)(C)C2)C(c2ccc(F)cc2)C2=C1c1ccccc1C2=O (configuration not stated)	6	75*	-14	-4	0.3	1.1
CC(C)N(Cc1nc(-c2ccc(Cl)cc2)no1)C(=O)C(c1ccccc1)c1ccccc1	18	54*	38	-21	0.5	0.6
N#Cc1nc(COc2cccc(Cl)c2)oc1N1CCCC1	0	18	98*	-2	0.8	0
Cc1ccc(CNC(=O)C2C3C=CC(C3)C2C(=O)O)cc1 (configuration not stated)	1	13	53*	4	0.9	0.5
O=C(Nc1nc(-c2ccccc2)cs1)c1cccs1	.	34	15	.	0.7	0.8
CCCc1nc2ccccc2n1CCOc1ccccc1	22	34	61*	-20	0.7	0.4
O=C(CC1N=C2c3ccccc3N=C(SCc3ccc(Cl)cc3)N2C1=O)NCc1ccco1 (configuration not stated)	4	72*	5	-4	0.3	0.9
CCN(CC)C(=O)c1c(NC(=O)c2ccccc2)sc(C)c1C	-20	24	73*	22	0.8	0.3
Cc1ccc2c(c1)C(=O)CCN2	-4	-14	0	4	1.1	1
CC(=O)Nc1ccc(NC(=O)CN(c2ccc(F)cc2)S(=O)(=O)c2ccc3c(c2)OCCO3)cc1	-6	30	15	5	0.7	0.9
SMILES	sEH act	CYP2C9 inhib	CYP2C19 inh	sEH inh	CYP2C9 activ	CYP2C19 activ
O=C(c1ccc(N2CCNCC2)cc1)c1cccnc1	16	-12	-5	-16	1.1	1
CCCCn1c(-c2nn(C)cc2Cl)n[nH]c1=S	16	21	52*	-14	0.8	0.5
CS(=O)(=O)N(Cc1ccccc1)c1ccc(C(=O)NC2CCCCC2O)cc1 (configuration not stated)	4	12	52*	-4	0.9	0.5
Cc1cc(Nc2nc3ccccc3nc2Cl)n(-c2ccccc2)n1	4	28	44	-3	0.7	0.6
CC1CCCCN1C(=O)NC12CC3CC(CC(C3)C1)C2 (configuration not stated)	-88	7	19	87*	0.9	0.8
Cc1ccc2nc(NC(=O)CN(C)S(=O)(=O)c3cccc4nsnc34)sc2c1	-5	19	23	10	0.8	0.8
CCc1nc(C)cn1S(=O)(=O)c1ccc(Cl)c(Cl)c1Cl	2	60*	95*	-4	0.4	0.1
Cc1ccccc1NC1=C(C(=O)c2ccccc2)N(C)S(=O)(=O)c2ccccc21	-3	63*	56*	5	0.4	0.4
C=CCc1cc(/C=N\NC(=O)CSc2nnc(CCCc3ccc(OC)c(C)c3)o2)cc(OC)c1O	-23	83*	86*	24	0.2	0.1
C[C@@]12CC(=O)NC1N(C(=O)c1ccccc1)C(c1ccccc1OC(=O)c1ccccc1)C2 (some centres not stated)	-3	32	40	3	0.7	0.6
Cc1ccc(-n2c(N)c(C(=O)NCc3cccnc3)sc2=S)cc1	-10	19	17	13	0.8	0.8
Cc1cc(Nc2ccc(Cl)cc2)n(-c2ccccc2)n1	5	70*	59*	-3	0.3	0.4
Cc1cc(NC(=O)CSc2nccn2-c2ccc(F)cc2)no1	-4	19	69*	6	0.8	0.3
COc1ccc(OC)c(NC(=O)CSc2nnc(CNC(=O)COc3ccc(Cl)cc3)o2)c1	5	-10	61*	-1	1.1	0.4
CCOc1ccc(OCc2ccc(C(=O)N3CCc4ccccc4C3)o2)cc1	-2	31	51*	5	0.7	0.5
COc1cccc(CNC(=O)CCCNS(=O)(=O)c2cccs2)c1	-7	30	32	6	0.7	0.7
CCC(=Nc1ccc(N)cc1)C1=C(O)C(C(=O)OC)C(C)(C)CC1=O (configuration not stated)	-6	29	21	3	0.7	0.8
CC1Cc2cc(C3(O)C(=O)c4ccccc4C3=O)ccc2N1 (configuration not stated)	6	-142	60*	-3	2.4*	0.4
Cc1cc(C(F)(F)F)nn1CC(=O)N(C)C1CCCCC1	-4	.	.	4	.	.
O=C1CC(C(=O)Nc2ccc(Br)cc2)C2(CCCC2)O1 (configuration not stated)	-8	61*	97*	4	0.4	0
Cc1ccc(OCC(=O)NN2C(=O)c3ccccc3C2=O)c(C)c1	-4	13	36	6	0.9	0.6
Cc1ccc(NC(=O)c2cccc3c2C(=O)N(C2CCCCC2)C3)cc1	7	26	8	-5	0.7	0.9
O=C(O)CCC(=O)Nc1ccc(S(=O)(=O)N2CCCC2)cc1	.	24	50*	.	0.8	0.5

Assay outcomes deposited in PubChem by several laboratories.
